Among all 300,000 compounds or so, about 5,200 (1.7%) were called active. Many of the other results were omitted from the sample, so actives are more common in it than they were. Unmarked numbers belong to inactive results.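 The calls were made as follows: active = mean replicate activation of at least 50% with a set share of replicates each reaching 50%; inconclusive = only one of those two conditions met; inactive = mean below 50% and too few replicates reaching it.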

The assay can be described thus: HSF-1 response element luciferase induction – NIH3T3-HGL cells, MG132 stress, luminescence, single point, primary screen (AID 504408).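 Also: 0% = median of the neutral control wells and 100% = twice that signal.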 The conditions noted are these: NIH3T3-HGL HSF-1 luciferase reporter, MG132, 8 h; at 9 µM; active compounds read high; 100% = twice DMSO control signal. Background: In a reporter assay the amount or activity of a reporter protein is the signal.
`COc1ccc(OC)c(CNC(=O)CCc2nc(-c3cccs3)no2)c1`: the activation is -8.19%.

Consider `O=c1c2ccccc2nc2n1C(CSc1ccc(Cl)cc1)CN2` (configuration not stated), for which the activation is -13%. To `COc1ccc(S(=O)(=O)NCC(c2ccc(C)cc2)N2CCN(C)CC2)cc1OC` (configuration not stated) belongs 5.43%; to `O=C(Nc1c(Br)cc2c(c1Br)Cc1ccccc1-2)C(F)(F)F`, -5.38%. In the case of `Cc1cc(Nc2ccc(Br)cc2)nc2ccccc12`, the activation is 0.857%. Consider `CCc1noc(C)c1C(=O)Oc1ccc(N(C)S(=O)(=O)c2ccc(C)c(C)c2)cc1`, for which the activation is -16.6%. To `COc1ccc(/C=C(/NC(=O)c2ccc(C)cc2)c2nc3ccccc3[nH]2)cc1OC` belongs -0.506%; to `Cc1nn(-c2ccccc2)c(Cl)c1/C=N/NC(=O)c1nn(C)cc1[N+](=O)[O-]`, 125% (active); to `CC(C)(C)C(=O)COC(=O)c1cc(S(=O)(=O)N2CCCCC2)ccc1N1CCOCC1`, -1.57%.

Take `Cc1nnc(N/N=C/c2cccs2)[nH]c1=O`: the activation was -4.02%. To `Cc1ccc(OCCNC(=O)CN2C(=O)NC3(CCCC3)C2=O)cc1` belongs 2.14%. With `CCOC(=O)/C=C/C(=O)OCC(=O)NC(c1ccccc1)c1ccccc1` the figure was 177% (active); with `CCOC(=O)N1CCN(C(=O)c2ccc3c(c2)N(Cc2ccc(C)cc2)CCS3)CC1`, 9.82%.

As for `O=C(NCc1ccco1)c1sc2cccc(F)c2c1Cl`, the activation was 27.8%. With `Cc1cccc(NC(=S)NC(=O)c2ccc(Br)o2)c1` the figure was 78.6% (active); with `Cc1cc(NC(=O)c2ccccc2C)no1`, 26.1%.

Consider `O=C(NCc1ccc2c(c1)OCO2)c1c(O)nc2sccn2c1=O`, for which the activation is 14.5%. On to `COc1ccc(-c2nc3ccccc3c(=O)n2CCc2ccc(O)cc2)cc1`, for which the activation was 29.5%.

On to `Nc1scc(-c2ccncc2)c1Cl`, for which the activation is 11.5%. With `O=C(O)c1cccc(S(=O)(=O)Nc2ccc(O)cc2Sc2nc3ccccc3s2)c1` the figure was 1.08%.

Take `COc1ccc(Cl)cc1NC(=O)CN(C)C(=O)c1cc2ccccc2cc1OC`: the activation was 21%. With `N#CCCN(C(=O)COC(=O)C1CCN(c2ccc(C(F)(F)F)cn2)CC1)c1ccc(F)cc1` the figure was 9.78%. On to `CCCCN(C(=O)CSCC(=O)Nc1ccc(OC)cc1)c1c(N)n(CCC)c(=O)[nH]c1=O`, for which the activation is -4.27%. With `Cc1ccccc1CSCC(=O)NC(=O)NC(C)(C)C` the figure was 5.08%. With `Cc1cc(C)c2nc(NC(=O)C3CCCO3)sc2c1` (configuration not stated) the figure was 61.5% (active); with `CC(=O)Nc1ccc(N2C(=O)C3C4C=CC(CC4)C3C2=O)cc1` (configuration not stated), 6.25%; with `NC(=O)NC(=O)C(OC(=O)CCNS(=O)(=O)c1ccccc1)c1ccccc1` (configuration not stated), 18.2%. To `CCc1ccc(C(=O)NNC(=O)C2CCN(c3ncnc4sc(C)c(C)c34)CC2)cc1` belongs -1.58%; to `COc1ccc(-c2csc3nc(-c4ccccc4F)oc(=O)c23)cc1OC`, 164% (active).

`COc1ccc(C(=O)CCC(=O)Nc2cccnc2)c(OC)c1`: the activation is 11.9%.

Consider `Cc1ccc2nc(SCC(=O)Nc3cccc4ccccc34)nc(=O)n2c1`, for which the activation is 16.2%. To `COc1ccc(C(=O)n2nc(-c3ccc(Cl)cc3)nc2N)cc1OC` belongs 71.9% (active); to `O=C(COC(=O)/C=C/c1nc2ccccc2s1)Nc1ccccc1Oc1ccccc1`, 54.4% (active). To `CCn1c(COc2ccccc2)nnc1SCC(=O)NCc1ccco1` belongs -12.7%; to `O=C1CCCC2=C1C(c1ccccc1)n1c(s/c(=C/c3cccc(F)c3)c1=O)=N2` (configuration not stated), -4.55%. Take `O=C(CCN1C(=O)C2CCCCC2C1=O)Nc1ccc(OC(F)F)cc1` (configuration not stated): the activation was 20.6%. With `Cc1ccc(-c2csc(NC(=O)Cn3[nH]c(=O)c4ccccc4c3=O)n2)cc1` the figure was -17.7%; with `Cc1noc(C)c1/C=N/Nc1ccc2ccccc2n1`, 59.1% (active).

Turning to `COc1ccc(S(=O)(=O)N2CCC(C(=O)N3CCc4ccccc4C3)CC2)cc1OC`, the activation was -2.14%. With `Cc1c(C(=O)NCc2ccccc2)cnn1-c1ccccc1`, the activation is 2.05%. To `COc1cccc(C(=O)NCCS(=O)(=O)NCC2CCCO2)c1` (configuration not stated) belongs -6.64%; to `C=CCN1C(=O)C(Cc2ccc(OCC)cc2)SC1=Nc1ccc(C(=O)O)cc1` (configuration not stated), 58.5% (active); to `O=C1CCc2cc(S(=O)(=O)Nc3ccc(C(F)(F)F)cc3)cc3c2N1CC3`, 15.1%. With `COc1ccccc1C(=O)NC(=O)COC(=O)c1ccco1` the figure was -0.902%; with `CCOC(=O)c1ccc(NC(=S)N2CCCC2)cc1`, 17.9%. With `Cc1cccc(C2C3=C(CCCC3=O)N=C3c4ccccc4C(=O)C32)c1` (configuration not stated) the figure was 78.2% (active); with `O=C(C(=O)N1CCc2ccccc2C1)N1CCc2ccccc2C1`, 2.97%. As to `c1c2c(cc3sc(N4CCCCC4)nc13)OCCO2`, the activation is -56.8%.

For the molecule `CC1=NNC(=O)C1Cc1c(Cl)cccc1Cl` (configuration not stated), the activation was 8.87%. In the case of `Cc1ccc(OC(=O)c2cc3ccccc3o2)cc1`, the activation is 5.61%. With `CN(C)CCN(C(=O)CN1C(=O)c2ccccc2C1=O)c1nc2cc3c(cc2s1)OCCO3` the figure was 16%. To `COc1ccc(Cl)cc1NC(=O)CN(C)C(=O)CCCc1c[nH]c2ccccc12` belongs 60.8% (active); to `CC(Oc1cccc(Cl)c1)C(=O)Nc1ccc(S(=O)(=O)Nc2ncccn2)cc1` (configuration not stated), -4.25%; to `Cc1ccc(NC(=S)Nc2ncccc2C)c(C)c1`, 56.7% (active). With `CC(C)C(=O)OCC(=O)Nc1ccc2c(c1)CCC2` the figure was 41.4%; with `O=C(Nc1cccc([N+](=O)[O-])c1)Nc1ccc(Cl)cn1`, -5.81%. Take `COc1cccc(NC(=S)NCc2ccco2)c1`: the activation was 19.7%.

The values are drawn from PubChem BioAssay AID504408 (Broad Institute, 2011).
